# Shown are actives, neighbours in structure and some others; about 7.3% of the full set was active somewhere.
# VACV Venus inh = vaccinia inhibition (Venus reporter); 0.46% of 330,000 active; Vaccinia virus Venus reporter expression, fluorescence; Potency, µM (top dose mostly 36.5 µM), actives largely listed as inhibitors; calls by dose curve; tested in A549 cells; further: nearly all actives have a fitted effect of over 30% in size
# HCMV antiviral = human cytomegalovirus inhibition | HFF cells, HCMV-luciferase reporter, 72 h; hits give low values | activity change, negative = inhibition, % at 57.5 µM | AID 1259415 | 4.5% of 410,000 active; in the data active means activity change below about -60%; inconclusive means no clear call, values can overlap the other calls; inactive means above about -39%
#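 Steps: HFFs plated, 16 h 37C; compounds added; HCMV-luciferase added to MOI 1 PFU/cell; 72 h 37C; OneGlo reagent, 5 min room temperature; luminescence read, normalized to controls.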
# HCV inhibitor = blocks hepatitis C virus | Huh7.5.1 HCVcc-Cre infection, luciferase reporter, 44 h | Potency, µM (doses to about 41.8 µM), most hits filed as inhibitors | 3.4% of 340,000 active; active means well fitted inhibition curve with a large enough effect; inconclusive means small, poorly fitted or top-dose-only effect, or another doubt; inactive means no such curve, though single readings can be large or run the other way
#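 Luciferase read-out (15 sec integration) after a 15 min room-temperature substrate step quantifies HCVcc-Cre infection. Cells, 1,000 per well, had compound added 4 h post-plating, then virus at ~0.5 moi, and were cultured 44 h.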
# FMDV antiviral = foot and mouth disease virus antiviral activity; 1.2% of 410,000 active; AID 1159524; Potency, µM (titrated, usually from 57.9 µM), actives largely listed as inhibitors; FMDV antiviral cell-based qHTS; calls by dose curve; tested in HEK293T cells; further: read-out not given here; nearly all actives have a fitted effect of over 45% in size
# VACV mCherry inh = vaccinia inhibition (mCherry reporter). Vaccinia virus mCherry reporter infection, fluorescence. Potency, µM (series often up to 36.5 µM), actives largely listed as inhibitors. 0.63% of 310,000 active. AID 720579; calls by dose curve; tested in A549 cells; further: nearly all actives have a fitted effect of over 35% in size
# Numbers stand for hits; . = inactive; ? = inconclusive; / = no result given; ! = not confirmed by another sample; [ ] = remark or other dose.
SMILES,VACV Venus inh,HCMV antiviral,HCV inhibitor,FMDV antiviral,VACV mCherry inh
Cc1noc(C)c1S(=O)(=O)Nc1ccc(C(=O)Nc2ccc(OC(F)(F)F)cc2)cc1,/,.,14µM,.,/
C#CC(=O)N(c1ccc(OC)cc1OC)C(C(=O)NC1CCCC1)c1cccs1 (stereo unspecified),10µM,-99.5,1.26µM,?,10µM
CCCCOc1ccc(C(=O)Nc2ccncc2)cc1,?,-76.0,8.91µM,?,/
COC(=O)c1sccc1S(=O)(=O)N(CC(=O)NCc1ccccc1)c1ccc(C)cc1,.,.,/,.,.
CC1CCN(CCNC(=O)c2ccc3c(=O)n(Cc4ccc(Cl)cc4)c(=S)[nH]c3c2)CC1,/,/,6.31µM,?,/
Cc1ccc(C(NC(=O)NC(C)c2ccccc2)C(Cl)(Cl)Cl)cc1F (stereo unspecified),?,-100,10µM,?,22µM
O=C(Cn1c(=O)n(CC(=O)NCc2ccccc2)c2ccccc21)NCc1ccccc1,.,.,7.08µM,.,/
COc1ccccc1C(=O)Nc1ccnn1C1CCN(C(=O)c2ccoc2C)CC1,.,-63,.,.,.
Cc1ccsc1C(=O)N(Cc1cc2cc3c(cc2nc1N1CCOCC1)CCC3)CC1CCCO1 (stereo unspecified),.,/,/,.,.
CC(C)(C)c1ccc(-c2nc(S(=O)(=O)c3ccccc3)c(N3CCOCC3)o2)cc1,.,.,/,.,.
CCCC(=O)N1CCN(c2nnc(-c3ccccc3)c3ccccc23)CC1,/,.,.,.,/
COc1cnc(-c2ccccn2)nc1Sc1c(Cl)cccc1Cl,/,-73,?,.,/
O=c1c2ccccc2n(Cc2ccccc2Cl)c(=O)n1CCc1ccccc1,.,.,/,.,.
CCOC(=O)CSc1nc2cc3c(cc2c(=O)n1CCCC(=O)NCCc1ccc(OC)c(OC)c1)OCO3,.,.,/,.,.
Cc1ccc(CNC(=O)Cn2c3ncccc3c(=O)n2-c2ccc(C)cc2)cc1,.,.,/,.,.
COc1ccc(OCC(=O)Nc2nnc3n2CCS3)cc1,.,.,/,.,.
Cc1cc(=O)[nH]c(N/N=C/c2ccccc2Cl)n1,/,.,.,.,/
COc1ccc(Nc2nc(S(=O)(=O)c3ccc(C)cc3)c(Cl)s2)cc1,?,-94,?,?,?
O=C(Nc1ccc(-c2csc(Nc3ccccc3)n2)cc1)c1cc([N+](=O)[O-])cc(C(F)(F)F)c1,?,-74,?,25µM,16µM
COc1ccc(N=C2S/C(=C\c3cc(C)n(C)c3C)C(=O)N2C)cc1,.,.,11µM,.,/
O=c1c(-c2cccs2)nc2cnc(N3CCNCC3)nc2n1C1CC1,/,/,/,.,/
C=CCC(O)c1nc(C(=O)Nc2ccc(F)cc2)cs1 (stereo unspecified),/,.,/,/,/
COc1ccc(C(c2nnnn2Cc2ccccc2)N2CCN(c3nc4ccccc4s3)CC2)cc1OC (stereo unspecified),.,.,?,.,.
CCOC(=O)C(=Cc1ccc(-n2cncn2)cc1)C(=O)OCC,?,-100.1,.,28.2µM,?
CCOc1ccccc1N(CC(=O)N1CCC(C)CC1)S(=O)(=O)c1ccc(C)cc1,.,.,/,.,.
SMILES,VACV Venus inh,HCMV antiviral,HCV inhibitor,FMDV antiviral,VACV mCherry inh
COC(=O)c1ccccc1NC(=O)c1cc(C)nc2c1c(C)nn2-c1ccc(C)cc1,.,.,/,.,.
CC(=O)Nc1ncc([N+](=O)[O-])s1,/,.,/,/,/
CCc1nc(Nc2ccc(N3CCN(C(C)=O)CC3)cc2)c2oc3ccccc3c2n1,.,.,.,?,.
CC1(C)CC(=O)c2c(S(C)(=O)=O)sc(Br)c2C1,/,-60,.,.,/
Cc1ccc(-c2noc(CCC(=O)N3CCN(c4cccc(C(F)(F)F)c4)CC3)n2)cc1,?,.,11µM!,?,/
CC(NC(=O)Nc1ccc(Cl)cc1)c1ccccc1 (stereo unspecified),/,.,.,.,/
CCC(C)NC(=O)C1CCN(C(=O)c2ccc(-n3ccc4ccccc43)s2)CC1 (stereo unspecified),.,.,/,.,.
COc1ccc(NC(=O)C2CCN(S(=O)(=O)c3c(C)noc3/C=C/N(C)C)CC2)cc1,/,.,.,.,/
O=C(/C=C/c1ccc2ccccc2n1)N1CCN(c2ccccc2)CC1,.,.,.,.,.
Cc1ccc(-c2csc(NC(=O)c3cc([N+](=O)[O-])ccc3N3CCOCC3)n2)cc1,/,.,.,.,/
COc1cccc(Cn2c(NCc3ccco3)nc3c2c(=O)n(C)c(=O)n3C)c1,/,-98,?,?,/
COc1ccc(-c2cc(-c3ccccc3)[n+](C)c(-c3ccccc3)c2)cc1,.,-101,?,?,.
Cc1ccc(NC(=O)c2ccc(CNS(=O)(=O)c3ccc4c(c3)C(C)(C)C(=O)N4C)cc2)cc1,.,.,/,?,.
COc1cccc(CC(=O)OC(C)C(=O)Nc2ccc(Cl)cn2)c1 (stereo unspecified),.,.,.,.,.
N#Cc1c(Nc2ccccc2)[n+]([O-])c2ccc(Cl)cc2[n+]1[O-],?,?,2.82µM,.,.
COc1ccc(OC)c(NC(=O)Cn2c(=O)c3cccn3c3ccccc32)c1,.,.,/,.,.
CCOc1cc(CNCCc2c[nH]c3ccccc23)cc(Cl)c1OC,.,.,10µM,?,.
CCn1c2c(c3cc(Br)ccc31)CCC/C2=N\O,/,-107.3,?,.,/
Cc1ccc(-c2nnc(N3CCN(C(=O)CN4CCOCC4)CC3)c3ccccc23)cc1,/,.,10µM!,.,/
Cc1ccc(C(=O)NS(=O)(=O)c2ccc(C)cc2)cc1,/,.,.,.,/
O=c1c([N+](=O)[O-])c(N2CCOCC2)c2ccccc2n1Cc1ccccc1,.,-66.7,?,?,.
O=c1c(Cl)c(NCc2ccccc2)cnn1C12CC3CC(CC(C3)C1)C2,.,-61,.,.,.
CC(=O)c1ccccc1OCc1ccc(S(=O)(=O)Cc2ccccc2)cc1,/,-71,10µM,?,/
CCCCNC(=O)CSc1nc2n[nH]c(C)c2c(=N)n1-c1ccccc1CC,.,.,/,.,.
Cc1ccc(NC(=O)c2ccc(OC(F)(F)F)cc2)cc1S(=O)(=O)N(C)C,?,-99,3.2µM,32µM,?
SMILES,VACV Venus inh,HCMV antiviral,HCV inhibitor,FMDV antiviral,VACV mCherry inh
CCCCNS(=O)(=O)c1ccc(NC(=O)C(Sc2ccccc2)c2ccccc2)cc1 (stereo unspecified),10µM,-69,?,.,?
CO[C@H]1[C@H](NC(=O)c2ccsc2)c2ccccc2C12CCN(Cc1cccn1-c1ccccn1)CC2,.,/,/,.,.
O=C(Nc1ccccc1)C1=C[C@@H](c2csc3ccccc23)C[C@@H](OCc2ccc(CO)cc2)O1,?,.,0.32µM,.,.
CSc1ccc(CCNC(=O)CCc2c(C)nc3c4cccnc4nn3c2C)cc1,.,.,/,.,.[7.34 µM]
CCOCN(C(=O)Cn1cnc2cc(C)c(C)cc21)c1c(C)cccc1CC,?,.,/,.,.
Cc1ccc(C(=O)Nc2ncc(Cc3ccc(F)cc3)s2)o1,/,.,.,.,/
Cc1ccc2nc(-c3ccccn3)c(N)n2c1,.,.,/,14µM,.
